# Values without a mark were called inactive. Records with an inconclusive call do not appear. Where a call stands in place of a potency, no number is given. Calls of active or inactive are those of the source. Unless noted, the call rests on the fitted dose curve; in most records, active means well fitted curve in the direction sought with a large enough effect in the repeat runs; inconclusive means weak or mixed curves; inactive means no such curve, though single readings can be large; an effect the other way counts as inactive or inconclusive.
# What was measured:
# [1] = qHTS assay to identify small molecule antagonists of the TGF-beta/Smad signaling pathway - cell viability counter screen (AID 1346824); further: nearly all actives have a fitted effect of over 50% in size
# Procedure, shortened: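 SBE-bla HEK 293T cells, incubated overnight, then compound plus 0.25 ng/mL TGF-beta1 (stock added) for 5 hr at 37 C. Viability was read in the same wells by CellTiter-Glo luminescence after 30 min at room temperature.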
# [2] = qHTS assay to identify small molecule agonists of the TGF-beta/Smad signaling pathway (AID 1346859; active means well fitted activation curve with a large enough effect in the signal ratio in the repeat runs, not every such curve was filed as active; the % refers to the signal ratio; further: series mostly up to about 77 µM)
# Procedure, shortened: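 Stable Smad binding element-beta-lactamase HEK 293T cells; 5 hr compound exposure at 37 C under 5% CO2; 2 hr room-temperature substrate step; fluorescence excited at 405 nm, collected at 460 nm and 530 nm.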
# [3] = target: Thyrotropin-releasing hormone receptor (Homo sapiens) (UniProt P34981); assay: qHTS assay to identify small molecule agonists of the thyrotropin-releasing hormone receptor (TRHR) signaling pathway (AID 1346891; calls by dose curve; further: series mostly up to about 58 µM)
# Chain of Thyrotropin-releasing hormone receptor (Homo sapiens) (P34981 whole entry, looked up): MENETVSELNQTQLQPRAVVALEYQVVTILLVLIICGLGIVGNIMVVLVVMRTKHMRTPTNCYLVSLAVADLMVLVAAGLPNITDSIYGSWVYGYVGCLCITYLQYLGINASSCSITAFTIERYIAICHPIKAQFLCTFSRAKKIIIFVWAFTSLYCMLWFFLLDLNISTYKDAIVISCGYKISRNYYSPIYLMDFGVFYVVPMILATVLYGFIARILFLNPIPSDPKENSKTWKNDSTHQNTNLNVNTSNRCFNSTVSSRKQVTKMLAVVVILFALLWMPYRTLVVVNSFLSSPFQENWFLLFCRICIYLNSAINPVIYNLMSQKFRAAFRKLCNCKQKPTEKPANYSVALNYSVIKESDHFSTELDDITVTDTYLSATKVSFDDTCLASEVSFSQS
# Procedure, shortened: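 In 1536-format, 1500 TRHR-Hek293 cells per well grew 18 h, took up calcium dye for 2 h at 37 °C, received compound, and were read kinetically; 15-point titrations, triplicates.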
# [4] = Human pregnane X receptor (PXR) small molecule agonists, qHTS cell viability counter screen (AID 1346977); further: nearly all actives have a fitted effect of over 50% in size
# Procedure, shortened: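 Readout is CellTiter-Fluor fluorescence from PXR-Luc HepG2 cells. Plated cells rested 5hr, then were treated with compounds for 24hr at 37C and 5% CO2, with reagent present during the last hour.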
# [5] = Caspase-3/7 induction in HepG2 cells by small molecules, qHTS assay (AID 1346978); further: nearly all actives have a fitted effect of over 15% in size
# Procedure, shortened: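 Wild-type HepG2 cells, 2,000/well, settled 5 hr at 37 C and 5% CO2, then compound-treated for 17 hr; caspase-3/7 activity read by luminescent Caspase-Glo 3/7 after 30 min at room temperature.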
# [6] = Caspase-3/7 induction in CHO-K1 cells by small molecules, qHTS cell viability counter screen (AID 1346979); further: nearly all actives have a fitted effect of over 35% in size
# Procedure, shortened: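 To flag cytotoxic compounds, treated CHO-K1 wild-type cells were given CellTiter-Fluor at 16hr and read fluorescently after 1hr at 37C; the caspase-3/7 luminescence was measured in these same wells.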
# [7] = Caspase-3/7 induction in CHO-K1 cells by small molecules, qHTS assay (AID 1346980); further: nearly all actives have a fitted effect of over 15% in size
# Procedure, shortened: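 Wild-type CHO-K1 cells exposed to compounds for 17hr at 37 C, 5% CO2. Caspase-3/7 activity then measured by Caspase-Glo 3/7 luminescence after 30min at room temperature.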
# [8] = Caspase-3/7 induction in HepG2 cells by small molecules, qHTS cell viability counter screen (AID 1346981); further: series mostly up to about 92 µM; nearly all actives have a fitted effect of over 30% in size
# Procedure, shortened: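 Counter screen for cytotoxicity: HepG2 exposed 16 hr to compounds, then CellTiter-Fluor viability signal (fluorescence, 1 hr reagent incubation).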
# [9] = target: Nuclear receptor subfamily 1 group I member 2 (Homo sapiens) (UniProt O75469); assay: Human pregnane X receptor (PXR) small molecule agonists, qHTS assay (AID 1346982); further: nearly all actives have a fitted effect of over 35% in size
# Chain of Nuclear receptor subfamily 1 group I member 2 (Homo sapiens) (O75469 whole entry, looked up): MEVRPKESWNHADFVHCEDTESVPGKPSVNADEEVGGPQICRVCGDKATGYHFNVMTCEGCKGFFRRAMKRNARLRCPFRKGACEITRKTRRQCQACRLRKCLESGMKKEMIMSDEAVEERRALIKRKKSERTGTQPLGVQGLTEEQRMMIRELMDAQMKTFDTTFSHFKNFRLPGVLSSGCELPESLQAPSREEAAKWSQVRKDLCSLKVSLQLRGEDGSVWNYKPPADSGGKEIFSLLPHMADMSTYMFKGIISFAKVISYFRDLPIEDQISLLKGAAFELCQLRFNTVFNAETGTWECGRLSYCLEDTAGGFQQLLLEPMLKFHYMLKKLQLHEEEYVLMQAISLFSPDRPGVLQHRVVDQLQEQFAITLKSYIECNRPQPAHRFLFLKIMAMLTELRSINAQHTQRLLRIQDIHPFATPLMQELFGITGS
# Procedure, shortened: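 Luminescence (ONE-Glo, 30 min RT) after 24 hr compound exposure of PXR-Luc HepG2 cells; cells rested 5 hr post-plating in 5% charcoal-stripped FBS medium.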
# [10] = target: Cytochrome P450 2D6 (Homo sapiens) (UniProt P10635); assay: Cytochrome P450 Family 2 Subfamily D Member 6 (CYP2D6) small molecule antagonists: luciferase reporter qHTS assay (AID 1671196); further: nearly all actives have a fitted effect of over 50% in size; further: potency means the concentration at half of the fitted maximal effect
# Chain of Cytochrome P450 2D6 (Homo sapiens) (P10635 whole entry, looked up): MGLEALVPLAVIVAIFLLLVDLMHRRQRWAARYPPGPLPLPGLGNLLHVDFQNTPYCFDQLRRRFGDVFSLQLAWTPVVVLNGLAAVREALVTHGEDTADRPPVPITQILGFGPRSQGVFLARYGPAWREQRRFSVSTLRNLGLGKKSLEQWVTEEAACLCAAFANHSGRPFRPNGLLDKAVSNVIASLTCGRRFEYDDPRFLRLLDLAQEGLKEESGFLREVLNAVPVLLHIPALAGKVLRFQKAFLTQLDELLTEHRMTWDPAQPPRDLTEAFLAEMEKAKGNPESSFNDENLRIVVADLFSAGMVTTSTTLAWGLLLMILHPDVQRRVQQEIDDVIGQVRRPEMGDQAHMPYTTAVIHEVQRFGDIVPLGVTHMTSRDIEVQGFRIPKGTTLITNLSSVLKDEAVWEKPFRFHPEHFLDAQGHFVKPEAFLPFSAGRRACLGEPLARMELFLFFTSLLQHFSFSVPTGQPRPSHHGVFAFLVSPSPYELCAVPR
# Procedure, shortened: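 Inhibition of CYP2D6 was gauged by loss of luminescence, since light produced tracks the luciferin generated from a proluciferin substrate. A 10 min room-temperature preincubation preceded 1 h NADPH-supported turnover.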
# [11] = target: Cytochrome P450 2C9 (Homo sapiens) (UniProt P11712); assay: Cytochrome P450 Family 2 Subfamily C Member 9 (CYP2C9) small molecule antagonists: luciferase reporter qHTS assay (AID 1671198); further: series mostly up to about 120 µM; nearly all actives have a fitted effect of over 50% in size
# Chain of Cytochrome P450 2C9 (Homo sapiens) (P11712 whole entry, looked up): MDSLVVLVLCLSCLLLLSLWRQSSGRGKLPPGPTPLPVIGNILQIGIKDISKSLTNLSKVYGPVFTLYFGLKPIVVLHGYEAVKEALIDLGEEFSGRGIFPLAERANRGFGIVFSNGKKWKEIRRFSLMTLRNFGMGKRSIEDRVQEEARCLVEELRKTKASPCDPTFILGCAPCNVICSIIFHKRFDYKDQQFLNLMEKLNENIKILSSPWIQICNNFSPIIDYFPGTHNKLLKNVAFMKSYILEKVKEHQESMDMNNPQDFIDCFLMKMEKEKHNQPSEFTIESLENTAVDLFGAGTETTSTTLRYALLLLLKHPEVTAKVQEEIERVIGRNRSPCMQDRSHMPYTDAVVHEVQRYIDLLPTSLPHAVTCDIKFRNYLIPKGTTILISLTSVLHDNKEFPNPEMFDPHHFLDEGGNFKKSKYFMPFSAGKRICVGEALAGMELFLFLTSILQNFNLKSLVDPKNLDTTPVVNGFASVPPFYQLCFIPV
# Procedure, shortened: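 P450-Glo proluciferin substrate with CYP2C9 enzyme; 10 min RT preincubation, then NADPH regeneration 1 h at 37C; luciferin detection reagent 20 min RT, luminescence in relative luminescence units.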
# [12] = target: Voltage-gated inwardly rectifying potassium channel KCNH2 (Homo sapiens) (UniProt Q12809); assay: Human Ether-a-go-go-Related Gene (hERG) channel small molecule antagonists: fluorescence cell-based qHTS assay (AID 1671200)
# Chain of Voltage-gated inwardly rectifying potassium channel KCNH2 (Homo sapiens) (Q12809 whole entry, looked up): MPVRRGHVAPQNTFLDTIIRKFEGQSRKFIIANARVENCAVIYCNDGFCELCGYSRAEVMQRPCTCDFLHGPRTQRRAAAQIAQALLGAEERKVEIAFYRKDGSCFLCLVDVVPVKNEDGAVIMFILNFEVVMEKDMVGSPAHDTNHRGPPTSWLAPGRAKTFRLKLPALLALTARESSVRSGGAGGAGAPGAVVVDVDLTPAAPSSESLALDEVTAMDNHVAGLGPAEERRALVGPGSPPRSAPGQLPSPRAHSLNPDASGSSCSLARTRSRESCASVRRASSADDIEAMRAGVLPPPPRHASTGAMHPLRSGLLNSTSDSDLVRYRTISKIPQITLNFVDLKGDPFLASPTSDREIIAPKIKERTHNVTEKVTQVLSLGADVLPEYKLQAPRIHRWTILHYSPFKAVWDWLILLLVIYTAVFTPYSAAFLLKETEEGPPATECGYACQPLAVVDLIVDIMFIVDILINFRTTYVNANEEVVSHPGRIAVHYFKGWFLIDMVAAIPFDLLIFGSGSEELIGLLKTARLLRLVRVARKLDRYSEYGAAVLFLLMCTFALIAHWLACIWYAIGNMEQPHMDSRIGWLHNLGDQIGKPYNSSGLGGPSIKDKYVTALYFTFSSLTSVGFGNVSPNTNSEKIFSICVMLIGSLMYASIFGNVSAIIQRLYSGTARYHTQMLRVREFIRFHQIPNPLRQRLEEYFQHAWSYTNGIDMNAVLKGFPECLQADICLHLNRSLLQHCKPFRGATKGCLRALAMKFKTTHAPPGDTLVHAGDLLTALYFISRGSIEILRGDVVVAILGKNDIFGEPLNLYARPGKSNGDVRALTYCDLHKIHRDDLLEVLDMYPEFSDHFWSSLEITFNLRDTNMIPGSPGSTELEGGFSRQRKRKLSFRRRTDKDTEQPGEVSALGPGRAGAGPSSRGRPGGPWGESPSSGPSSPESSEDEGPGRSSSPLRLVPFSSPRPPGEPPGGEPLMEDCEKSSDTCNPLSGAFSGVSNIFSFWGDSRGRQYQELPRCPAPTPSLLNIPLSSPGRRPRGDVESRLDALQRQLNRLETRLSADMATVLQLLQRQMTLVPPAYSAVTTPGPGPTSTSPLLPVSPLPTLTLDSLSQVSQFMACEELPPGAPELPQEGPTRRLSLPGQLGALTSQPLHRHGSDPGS
# Procedure, shortened: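 Measured: Tl+ flux via fluorescence (480/540 nm) in hERG-expressing U2OS cells after 1 h dye loading at room temperature.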
# [13] = target: Thyrotropin-releasing hormone receptor (Homo sapiens) (UniProt P34981); assay: qHTS assay to identify small molecule antagonists of the thyrotropin-releasing hormone receptor (TRHR) signaling pathway (AID 1346877; active means well fitted inhibition curve with a large enough effect in the repeat runs, not every such curve was filed as active; further: series mostly up to about 51 µM)
# Procedure, shortened: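 In this cell-based calcium flux format, HEK293 cells expressing TRHR received test compound for 5 min before the agonist TRH (1 nM final). Dye loading lasted 2 h at 37 °C.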
# [14] = target: Cytochrome P450 3A4 (Homo sapiens) (UniProt P08684); assay: Cytochrome P450 Family 3 Subfamily A Member 4 (CYP3A4) small molecule antagonists: luciferase reporter qHTS assay (AID 1671201)
# Chain of Cytochrome P450 3A4 (Homo sapiens) (P08684 whole entry, looked up): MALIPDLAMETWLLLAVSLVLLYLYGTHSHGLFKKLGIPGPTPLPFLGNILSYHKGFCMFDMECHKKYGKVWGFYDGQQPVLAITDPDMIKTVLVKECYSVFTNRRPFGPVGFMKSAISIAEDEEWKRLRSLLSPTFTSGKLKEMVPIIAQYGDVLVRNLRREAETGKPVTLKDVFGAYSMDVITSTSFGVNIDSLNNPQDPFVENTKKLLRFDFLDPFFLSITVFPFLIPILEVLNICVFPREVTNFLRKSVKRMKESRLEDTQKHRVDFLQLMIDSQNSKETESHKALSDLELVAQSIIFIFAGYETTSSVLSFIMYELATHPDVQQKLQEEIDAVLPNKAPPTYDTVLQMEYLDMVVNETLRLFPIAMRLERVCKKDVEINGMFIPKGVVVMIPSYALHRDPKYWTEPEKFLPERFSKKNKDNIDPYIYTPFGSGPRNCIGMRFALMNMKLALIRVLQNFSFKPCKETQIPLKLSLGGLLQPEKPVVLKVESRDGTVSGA
# Procedure, shortened: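 Setup: enzyme-substrate mix, compound pin transfer, 10 min RT. Reaction: NADPH regeneration solution, 1 h RT. Readout: detection reagent stops turnover, luminescence measured after 20 min, expressed in relative luminescence units.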
# [15] = target: Nuclear receptor subfamily 1 group I member 2 (Rattus norvegicus) (UniProt Q9R1A7); assay: Rat pregnane X receptor (rPXR) activation by small molecules, qHTS assay (AID 1346983); details: rPXR luciferase reporter cells, One-Glo luminescence, 24 h; hits give high values; further: nearly all actives have a fitted effect of over 20% in size
# Chain of Nuclear receptor subfamily 1 group I member 2 (Rattus norvegicus) (Q9R1A7 whole entry, looked up): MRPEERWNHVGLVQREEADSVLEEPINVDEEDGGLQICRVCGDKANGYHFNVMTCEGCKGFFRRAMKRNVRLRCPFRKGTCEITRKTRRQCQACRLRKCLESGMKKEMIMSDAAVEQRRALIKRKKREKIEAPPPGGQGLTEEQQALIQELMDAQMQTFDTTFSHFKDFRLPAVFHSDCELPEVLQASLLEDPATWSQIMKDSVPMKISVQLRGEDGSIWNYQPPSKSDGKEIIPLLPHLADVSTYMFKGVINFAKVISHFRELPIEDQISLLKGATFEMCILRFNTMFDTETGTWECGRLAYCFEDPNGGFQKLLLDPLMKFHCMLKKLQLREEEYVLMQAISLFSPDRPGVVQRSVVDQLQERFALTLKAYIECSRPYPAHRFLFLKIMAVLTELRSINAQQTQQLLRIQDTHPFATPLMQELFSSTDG
# Procedure, shortened: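 Cell-based rPXR activation assay: rPXR cells, 2,000 per well, rested 5hr at 37 C, then exposed to compounds in DMSO for 24 hr at 37 C. Luciferase activity read by One-Glo luminescence after 30 min at room temperature.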
# [16] = target: Nuclear receptor subfamily 1 group I member 2 (Homo sapiens) (UniProt O75469); assay: CYP3A4 induction through human pregnane X receptor (PXR) by small molecules, qHTS assay (AID 1346984); further: nearly all actives have a fitted effect of over 40% in size
# Procedure, shortened: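 DPX-2 reporter cells; 24h cpd, 37C; Luciferin-IPA 3uM final x3h; One-Glo 30 min RT; lumi read.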
# [17] = target: Cytochrome P450 1A2 (Homo sapiens) (UniProt P05177); assay: Cytochrome P450 Family 1 Subfamily A Member 2 (CYP1A2) small molecule antagonists: luciferase reporter qHTS assay (AID 1671199); further: nearly all actives have a fitted effect of over 50% in size; further: potency means the concentration at half of the fitted maximal effect
# Chain of Cytochrome P450 1A2 (Homo sapiens) (P05177 whole entry, looked up): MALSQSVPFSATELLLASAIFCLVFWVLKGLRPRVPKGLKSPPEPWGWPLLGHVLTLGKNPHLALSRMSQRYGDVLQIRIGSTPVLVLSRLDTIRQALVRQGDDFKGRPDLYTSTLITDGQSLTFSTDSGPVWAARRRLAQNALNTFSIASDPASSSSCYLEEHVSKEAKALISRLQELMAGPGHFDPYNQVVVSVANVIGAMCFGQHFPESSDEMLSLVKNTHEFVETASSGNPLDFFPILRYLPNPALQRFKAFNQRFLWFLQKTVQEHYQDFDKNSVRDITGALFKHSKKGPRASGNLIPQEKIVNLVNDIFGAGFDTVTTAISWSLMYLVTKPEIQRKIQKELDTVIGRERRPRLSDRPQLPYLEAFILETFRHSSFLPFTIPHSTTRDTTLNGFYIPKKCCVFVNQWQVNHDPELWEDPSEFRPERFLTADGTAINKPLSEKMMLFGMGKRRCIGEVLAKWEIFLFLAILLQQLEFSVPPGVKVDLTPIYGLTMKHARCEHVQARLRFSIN
# Procedure, shortened: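 Signal from luciferin formed by CYP1A2 from a proluciferin substrate is read as luminescence, expressed in relative luminescence units. Compounds sit with enzyme 10 min, NADPH-driven reaction runs 1 h, all at room temperature.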
# [18] = target: Cytochrome P450 2C19 (Homo sapiens) (UniProt P33261); assay: Cytochrome P450 Family 2 Subfamily C Member 19 (CYP2C19) small molecule antagonists: luciferase reporter qHTS assay (AID 1671197); further: series mostly up to about 120 µM; nearly all actives have a fitted effect of over 65% in size
# Chain of Cytochrome P450 2C19 (Homo sapiens) (P33261 whole entry, looked up): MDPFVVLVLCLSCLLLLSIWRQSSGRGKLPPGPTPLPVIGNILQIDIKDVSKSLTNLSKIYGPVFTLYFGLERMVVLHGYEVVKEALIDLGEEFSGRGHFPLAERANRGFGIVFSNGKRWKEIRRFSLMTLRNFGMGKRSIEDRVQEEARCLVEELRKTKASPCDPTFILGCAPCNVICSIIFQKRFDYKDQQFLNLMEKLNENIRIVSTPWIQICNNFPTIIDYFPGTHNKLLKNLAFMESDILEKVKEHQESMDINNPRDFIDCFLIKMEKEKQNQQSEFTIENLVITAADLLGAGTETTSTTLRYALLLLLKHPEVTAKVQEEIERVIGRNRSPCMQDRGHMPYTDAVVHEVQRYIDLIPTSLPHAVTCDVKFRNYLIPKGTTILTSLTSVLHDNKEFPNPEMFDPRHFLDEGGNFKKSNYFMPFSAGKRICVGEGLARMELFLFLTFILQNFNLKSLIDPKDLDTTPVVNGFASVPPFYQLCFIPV
# Procedure, shortened: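 P450-Glo CYP2C19 screening system; proluciferin substrate; DMSO compound stocks; 10 min RT preincubation; NADPH regeneration, 1 h at 37C; luciferin detection reagent, 20 min RT; luminescence as RLU.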
# [19] = qHTS assay to identify small molecule agonists of the TGF-beta/Smad signaling pathway - cell viability counter screen (AID 1346829); further: top concentration of the series differs between compounds; nearly all actives have a fitted effect of over 45% in size
# Procedure, shortened: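 Compound-treated SBE-bla HEK 293T cells (5 hr, 37 C) were assessed for viability with CellTiter-Glo in parallel with the reporter read.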
SMILES,outcome [1],outcome [2],outcome [3],outcome [4],outcome [5],Potency [6],outcome [7],outcome [8],Potency [9],Potency [10],Potency [11],Potency [12],outcome [13],Potency [14],max activation [15] [%],Potency [16],Potency [17],Potency [18],outcome [19]
COc1nc(N)nc2nc[nH]c12,inactive,inactive,inactive,inactive,inactive,inactive,inactive,inactive,inactive,10 µM (active),inactive,inactive,,,,,,,
COC(=O)c1cccc(Cl)c1,inactive,inactive,inactive,inactive,inactive,inactive,inactive,inactive,inactive,,inactive,inactive,inactive,inactive,,,,,
Cc1c(NC(=O)c2cccnc2)c(=O)n(-c2ccccc2)n1C,inactive,inactive,inactive,inactive,inactive,inactive,inactive,inactive,inactive,inactive,inactive,inactive,,inactive,-1.68,inactive,inactive,,
CC1c2ccccc2CN1NC(=O)c1ccc(Cl)c(S(N)(=O)=O)c1 (stereo unspecified),inactive,inactive,inactive,inactive,inactive,inactive,,inactive,inactive,inactive,,inactive,inactive,inactive,,,inactive,,
CC(C)NC(=O)c1ccc(C=O)cc1,inactive,,inactive,inactive,,inactive,,inactive,inactive,inactive,inactive,inactive,inactive,inactive,,,34.7 µM (active),inactive,
C[C@H]1[C@@H](c2ccccc2)NC(=O)N1C,inactive,inactive,inactive,inactive,inactive,inactive,inactive,inactive,inactive,inactive,inactive,inactive,inactive,inactive,,,,,
CC(N)CCCC(C)(C)O (stereo unspecified),inactive,inactive,,inactive,inactive,inactive,inactive,inactive,,,inactive,,,,-1.43,,,inactive,
CC(=O)O[C@H]1C[C@@H]2CC[C@@]1(C)C2(C)C,inactive,inactive,inactive,inactive,,inactive,inactive,inactive,inactive,,inactive,inactive,inactive,inactive,,,,,
CCCCCC/C=C/C(=O)OC,inactive,,,inactive,inactive,inactive,inactive,inactive,inactive,,inactive,inactive,,inactive,,,,inactive,
Cn1nnc2c(C(N)=O)ncn2c1=O,inactive,inactive,inactive,inactive,inactive,inactive,inactive,inactive,inactive,inactive,inactive,,,inactive,-4.63,inactive,inactive,inactive,
CC(C)c1ccc(C=O)cc1,inactive,inactive,inactive,inactive,inactive,inactive,inactive,inactive,inactive,inactive,,inactive,inactive,inactive,,,inactive,inactive,
COc1ccc2c(c1)c1c3n2CCN(C)C3=NCC1,inactive,inactive,inactive,inactive,inactive,inactive,,inactive,inactive,15.5 µM (active),inactive,inactive,inactive,inactive,5.26,inactive,,,
CCCC(=O)Nc1ccc(OCC(O)CNC(C)C)c(C(C)=O)c1 (stereo unspecified),inactive,inactive,,inactive,inactive,inactive,inactive,inactive,inactive,,,inactive,,inactive,-1.06,inactive,,inactive,
CN1CCOC(c2ccccc2)c2ccccc2C1 (stereo unspecified),inactive,inactive,inactive,inactive,inactive,inactive,inactive,inactive,,,,,inactive,,-1.81,,,,
CC1CCc2c(N3CCC(O)CC3)c(F)cc3c(=O)c(C(=O)O)cn1c23 (stereo unspecified),inactive,,inactive,inactive,inactive,inactive,inactive,inactive,inactive,inactive,,inactive,inactive,inactive,-2.67,inactive,inactive,,
CN(C)C(C)(C)CO,,inactive,inactive,inactive,inactive,inactive,inactive,inactive,inactive,inactive,,inactive,inactive,inactive,,,inactive,inactive,inactive
C=CC/C=C/C,inactive,inactive,inactive,inactive,inactive,inactive,inactive,inactive,inactive,,inactive,inactive,,inactive,,,,inactive,

# Source: PubChem BioAssay (Tox21)
